Experimental data reported in PubChem BioAssay (NCI).
The panel holds about 83,000 compounds, 20% with a hit somewhere; the sample as a whole holds those more often.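 Each cell line was grown in a 96-well plate and treated with one concentration of compound for 48 hours. Values below 10 were considered active.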 Unmarked numbers belong to inactive results. The source made the active and inactive calls.

What was measured:
Assay in all cases: NCI-60 one-dose screen, 48 h (100 = growth as untreated, 0 = no growth, -100 = all killed)
Conditions in all cases: 10 µM unless noted
NCI-H23 lung = system: NCI-H23 lung
NCI-H226 lung = system: NCI-H226 lung
NCI-H322M lung = system: NCI-H322M lung
HOP-62 NSCLC = system: HOP-62 NSCLC
NCI-H460 lung = system: NCI-H460 lung
HOP-92 NSCLC = system: HOP-92 NSCLC
NCI-H522 lung = system: NCI-H522 lung
A549/ATCC NSCLC = system: A549/ATCC NSCLC
786-0 renal = system: 786-0 renal
COLO 205 colon = system: COLO 205 colon
DU-145 prostate = system: DU-145 prostate
K-562 leukemia = system: K-562 leukemia
MALME-3M melanoma = system: MALME-3M melanoma
RXF 393 renal = system: RXF 393 renal
SF-268 CNS = system: SF-268 CNS
SF-295 CNS = system: SF-295 CNS
SF-539 CNS = system: SF-539 CNS
UACC-257 melanoma = system: UACC-257 melanoma
M14 melanoma = system: M14 melanoma
MDA-MB-231 breast = system: MDA-MB-231 breast

| Structure (SMILES) | growth (NCI-H23 lung) | growth (NCI-H226 lung) | growth (NCI-H322M lung) | growth (HOP-62 NSCLC) | growth (NCI-H460 lung) | growth (HOP-92 NSCLC) | growth (NCI-H522 lung) | growth (A549/ATCC NSCLC) | growth (786-0 renal) | growth (COLO 205 colon) | growth (DU-145 prostate) | growth (K-562 leukemia) | growth (MALME-3M melanoma) | growth (RXF 393 renal) | growth (SF-268 CNS) | growth (SF-295 CNS) | growth (SF-539 CNS) | growth (UACC-257 melanoma) | growth (M14 melanoma) | growth (MDA-MB-231 breast) [%] |
| --- | --- | --- | --- | --- | --- | --- | --- | --- | --- | --- | --- | --- | --- | --- | --- | --- | --- | --- | --- | --- |
| CCN(CC)C(=O)N/C(N)=N/c1nc2ccccc2s1 | 34.5% | 39.4% | 81.4% | 68.9% | 67% | 72.2% | 51.2% | 62.9% | 63.2% | 86.4% | 48.8% | 30.3% | 56.8% | 58.5% | 72.6% | 32.5% | 69.7% | 40.5% | 71.9% | – |
| NS(=O)(=O)c1ccc(-n2cc(-c3cccc(NC(=O)c4cc(C(F)(F)F)cc(C(F)(F)F)c4)c3)nn2)cc1 | 41.1% | 27.5% | 65.8% | 15% | 71.4% | -16.9% (active) | 75.4% | 56.7% | 44.2% | 91.7% | 69.7% | 52.7% | 63.7% | – | 45.3% | 31.4% | 35.1% | 91.1% | 65% | – |
| COc1cccc(/C=C/C(=O)c2ccc(OC)c(S(N)(=O)=O)c2)c1 | 15.1% | 53.9% | 22.2% | 21.4% | 16.2% | 55.9% | -65.1% (active) | 10.3% | 14.6% | -18.4% (active) | 31.8% | – | 71.2% | 41.7% | 39.5% | 34.6% | -11.6% (active) | 65.8% | 41.2% | 49.4 |
| CC(=O)Nc1cccc(Nc2nc(N[C@H]3CCCc4ccccc43)c3ccccc3n2)c1 | 104% | 111% | 103% | 102% | 104% | 110% | 97.5% | 104% | 106% | 109% | 104% | 94.2% | 102% | 120% | 95.5% | 97.3% | 97.2% | 102% | 101% | – |
| N#Cc1c(-c2ccc(Br)cc2)nc2n[nH]c(-c3ccc(Br)cc3)c2c1-c1ccc(F)cc1 | 92.6% | 87.5% | 90.6% | 87.9% | 106% | 112% | 94.1% | 99.7% | 102% | 92.1% | 116% | 76.4% | 86.2% | 102% | 129% | 98.9% | 97.4% | 103% | 97.7% | – |
| N#Cc1c(NCc2ccccc2)n[nH]c1Nc1ccccc1 | 58.4% | 50.2% | 65.1% | 88.9% | 44.2% | 62.3% | 82.3% | 31.6% | 63.3% | -8.53% (active) | 92.7% | – | 21.9% | 60.7% | 54.8% | 49.5% | 75.9% | 50.9% | 41.1% | 66.3 |
| COc1ccc(/C=C2\C(=O)Nc3ccc(Cl)cc32)cc1OCc1ccccn1 | 31.6% | 15.6% | 56% | 14.6% | 26.4% | -12.7% (active) | 81.1% | 41% | -18.6% (active) | 77.8% | 57.5% | 51.6% | 38.2% | 2.03% (active) | 44% | 38.4% | -9.35% (active) | 72.6% | 52.8% | – |
| CC1=C(C(=O)c2ccccc2)C(c2cccc(Cl)c2Cl)n2c(nc3ccccc32)N1 (stereo not drawn) | 63% | 7.18% (active) | 72% | 14.9% | 60.9% | 18% | 49.9% | 53.4% | 37.9% | 82.3% | 58.1% | 61.4% | 57.9% | 42.8% | 43.6% | 63.3% | 16.6% | 76.2% | 81.8% | – |
| C=C1CC[C@@H]2[C@]3(C)COC(c4cn[nH]c4-c4ccc(C)cc4)O[C@@H]3CC[C@@]2(C)[C@@H]1C/C=C1/C(=O)OCC1O (stereo partly drawn) | -8.25% (active) | -65.3% (active) | 79.9% | 27.4% | 67% | -9.12% (active) | -58.4% (active) | 41.5% | -64% (active) | 12.8% | 37.2% | 2.59% (active) | -52.6% (active) | -31.7% (active) | 54.2% | 49.5% | -88.1% (active) | -0.178% (active) | -42.2% (active) | – |
| CNC(=O)c1cc(Oc2ccc3nc(NC(=O)Nc4cccc(OC(F)(F)F)c4)sc3c2)ccn1 | 6.71% (active) | -24.5% (active) | 47.8% | -71.7% (active) | 29.9% | -63% (active) | 26.6% | 35.2% | -50.7% (active) | 68.2% | 36.8% | 47.1% | -25.2% (active) | -40.1% (active) | 11.8% | -18.9% (active) | -57.8% (active) | 47.9% | 44.8% | – |
| CSc1ccc(NC(=O)c2ccc3nnn(/C(C#N)=C/c4ccccn4)c3c2)cc1 | -95.9% (active) | -94.9% (active) | 3.57% (active) | -58.1% (active) | -47.2% (active) | -77.6% (active) | -95.4% (active) | -52.5% (active) | -98.1% (active) | -88.4% (active) | -97.9% (active) | -5.65% (active) | -94.6% (active) | -98.6% (active) | -3.01% (active) | -73.3% (active) | -99.3% (active) | -76.9% (active) | -89.7% (active) | – |
| O=C1C(=Nc2ccc(F)c(Cl)c2)c2cccc3cccc1c23 | 90.9% | 91.9% | 85.2% | 81.2% | 78% | 96.9% | 104% | 89.6% | 91.8% | 94% | 80.3% | – | 49.8% | 107% | 68.6% | 47.3% | 26.8% | 49% | 63.2% | 59.6 |
| COc1cc(OC)cc(C(=O)Nc2cccc(-c3cn(-c4ccc(S(N)(=O)=O)cc4)nn3)c2)c1 | 80.3% | 57.5% | 89.9% | 6.62% (active) | 82.8% | 24.2% | 69.1% | 90.9% | 74.6% | 109% | 97.2% | – | 79.9% | 57.5% | 50.3% | 63% | 60.3% | 101% | 91.3% | 67.5 |
| CC(=O)Oc1ccccc1C(=O)[Se]CC(=O)Nc1cccc(C(F)(F)F)c1 | -50.9% (active) | -39.2% (active) | -16.5% (active) | -61.1% (active) | 0.365% (active) | -60.3% (active) | -30.4% (active) | -61.3% (active) | -14.7% (active) | 19.7% | 8.88% (active) | 18.6% | -92.8% (active) | -25.5% (active) | 2.38% (active) | -76.8% (active) | -90.1% (active) | -24.2% (active) | -37.4% (active) | – |
| Cc1ccc(-c2nnc3ccc(N/N=C/c4ccccc4)nn23)cc1 | 60.5% | 98% | 91.4% | 88.5% | 68.5% | 70.5% | 105% | 93.1% | 99% | 98.4% | 75.9% | – | 95.6% | 94.3% | 57.8% | 52.3% | 80.8% | 103% | 67.3% | 80.1 |
| CCOc1ccc(-c2c(C#N)c(-c3ccc(Cl)cc3)nc3n[nH]c(-c4ccc(Cl)cc4)c23)cc1OC | 70.1% | 59.1% | 77.1% | 68.7% | 42.3% | 36.7% | 64.9% | 55.4% | 65.3% | 29% | 64.9% | 9.47% (active) | 46.7% | 47.4% | 72.9% | 75.7% | 62.6% | 54.4% | 60% | – |
